Measured values published in PubChem BioAssay AID1259240 (Keith Lab, Institute of Cancer Science, University of …, 2017).
Unmarked numbers belong to inactive results. Active and inactive are the calls of the source. No stated cut-off is given here; in the data, active means fold change mostly below about -2 (no sharp cut-off); inactive means mostly above about -1.8.

assay: TERT promoter activity modulators, primary screen, cell-based, luciferase reporter, human (AID 1259240); settings: A2780 TERT promoter luciferase reporter, 16 h; at 20 µM, fold versus average of vehicle-only wells unless noted

Row | Structure (SMILES) | fold change | outcome
1 | CC12CC(c3ccccc3O1)C(C(=O)OCc1ccccc1)C(=O)N2 (centres undefined) | -2.11 [at 20 µM] (active) | –
2 | Cc1cc(Cl)cc2c1NC(c1cccnc1)C1CC=CC21 (centres undefined) | -2.25 (active) | –
3 | Cc1nnc2ccc(N3CCN(C)CC3)nn12 | -1.19 [at 20 µM] | –
4 | Cc1oc(-c2ccccc2F)nc1CN1C(=O)CN=C(c2ccccc2)c2ccccc21 | -1.14 | –
5 | CCN1CCN(c2ccc3nncn3n2)CC1 | -1.39 | –
6 | CCOC(=O)C1CC2CCCN2C12C(=O)N(Cc1ccccc1)c1ccccc12 (centres undefined) | -1.82 [at 20 µM] | –
7 | CC1N=C(c2ccccc2F)c2cc(Cl)ccc2N(Cc2cc(=O)n3ccccc3n2)C1=O (centres undefined) | -1.26 | –
8 | Clc1ccc(Cl)c2c1NC(c1cccnc1)C1CC=CC21 (centres undefined) | – | inactive
9 | N#Cc1cnn2c(C(F)(F)F)cc(-c3cccs3)nc12 | 1.09 | –
